M1 ag – human M1 muscarinic receptor agonists, primary screen, Fluo-8 calcium fluorescence, CHO-K1 cells, HTS; CHO-K1 hM1, agonist mode; 0% DMSO, 100% acetylcholine EC100; activation, % at 3 µM; hit rate 0.33% among 360,000;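 active = activation above the run's mean compound activation plus 3 SD, cut at about 16% in these data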;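 note: peak over basal fluorescence ratio within a 140 s kinetic read after compound addition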
Target sequence (P11229 whole entry, looked up): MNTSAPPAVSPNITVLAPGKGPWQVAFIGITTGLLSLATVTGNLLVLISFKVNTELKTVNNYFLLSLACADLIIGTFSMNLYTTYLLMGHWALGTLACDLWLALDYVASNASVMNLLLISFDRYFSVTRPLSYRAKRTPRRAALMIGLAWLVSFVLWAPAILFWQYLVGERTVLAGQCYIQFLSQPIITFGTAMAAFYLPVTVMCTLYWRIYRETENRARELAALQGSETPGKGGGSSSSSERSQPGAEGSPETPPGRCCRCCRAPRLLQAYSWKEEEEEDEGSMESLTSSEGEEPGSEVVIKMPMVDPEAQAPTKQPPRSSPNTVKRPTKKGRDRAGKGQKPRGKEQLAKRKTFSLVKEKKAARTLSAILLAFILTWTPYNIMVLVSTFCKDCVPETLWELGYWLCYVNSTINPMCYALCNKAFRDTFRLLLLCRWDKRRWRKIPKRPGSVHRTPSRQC
M1 ag parental – counter-screen for M1 agonists: effect in parental CHO-K1 cells. activation, % at 3 µM. hit rate 0.48% among 360,000. Fluo-8 calcium fluorescence; scaled to maximal ATP response, vehicle zero. AID 602248, 2012; in the data active = activation above about 15%;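 note: untransfected CHO-K1 host cells lacking M1 receptor as counterscreen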
M1 PAM parental – nonselective calcium activators in parental CHO-K1 cells, primary screen, counter-screen for M1 PAM project, cell-based, Fluo-8 calcium fluorescence, full deck, 1536-well; ATP EC20; 0% at ATP EC20, 100% at ATP max; hit rate 0.02% among 360,000; activation, % at 3 µM; AID 602247, 2012;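 active = activation above the run cutoff, the mean activation of all test compounds plus 3 SD, cut at about 40% in these data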;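 note: peak over basal fluorescence ratio in a 140 s read after ATP addition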
CHRM1 antagonist – human M1 muscarinic receptor antagonists, primary screen, CHO-K1 cells, Fluo-8 calcium fluorescence, 1536-well | Muscarinic acetylcholine receptor M1 (Homo sapiens), P11229 | CHO-K1 hM1, ACh EC80 antagonist | hit rate 1.3% among 360,000 | inhibition, % at 3 µM;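 active = percent inhibition above its own plate's cutoff, namely the mean of that plate's compound wells plus 3 SD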;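 note: peak over basal fluorescence ratio during 140 s after agonist addition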
M1 PAM – human M1 muscarinic receptor positive allosteric modulators, primary screen, CHO-K1 cells, Fluo-8 calcium fluorescence, 1536-well; CHO-K1 hM1, ACh EC20; 0% = ACh EC20, 100% = maximal ACh; activation, % at 3 µM; AID 588819, 2011; hit rate 0.088% among 360,000; in the data active = activation above about 19%, passing the limit was not always enough
CHO-K1 Ca antag – M1 antagonist counterscreen hit in parental CHO-K1 cells; inhibition, % at 3 µM; ATP-induced calcium, Fluo-8 fluorescence; hit rate 0.6% among 360,000; AID 602250;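 active = inhibition above a per-plate cutoff, the plate's mean sample inhibition plus 3 SD, cut at about 24% in these data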
Hits are given with their value; 0 = inactive. Sampled rows, rich in hits. Any-hit rate of the full collection: about 2.4%.

SMILES	M1 ag	M1 ag parental	M1 PAM parental	CHRM1 antagonist	M1 PAM	CHO-K1 Ca antag
CCOc1ccccc1NC(=O)C(c1ccccc1)N1CCN(CC(=O)N2CCOCC2)CC1 (stereo unspecified)	0	0	0	0	0	0
FC(F)(F)c1cccc(NC(=S)N2CCN(c3cccc(C(F)(F)F)c3)CC2)c1	0	0	0	37.7	0	0
CC1(C(=O)NCc2cccc3ccccc23)CCN1Cc1ccc2ccccc2c1 (stereo unspecified)	0	0	0	0	0	0
CCOC(=O)CN1C(=O)N[C@@H](c2cccc(F)c2)C(C(C)=O)=C1C	0	0	0	0	0	0
COc1cccc(N/C=C/C(=O)c2ccc(OC)c(OC)c2)c1	0	0	0	0	0	0
O=C(Nc1ccccc1Cl)NC1CCCCCCC1	0	23.4	0	0	0	0
COCOCCn1cc(CN2CCS(=O)(=O)N(Cc3ccc(-c4ccc(OC)c(OC)c4)cc3)C(CC(C)C)C2=O)nn1 (stereo unspecified)	0	0	0	0	0	0
CCc1nc2ccc(C(=O)Nc3ccc(OC)c(OC)c3)cn2c1N(CCC(C)C)CCN(C)C	18	0	0	0	0	0
Cc1cc(C)cc(C(=O)NCC(=O)N2CCC(C(N)=O)CC2)c1	0	0	0	0	0	0
CC1CCN(C(=O)COC(=O)C2CCN(S(=O)(=O)c3c(Cl)cccc3Cl)CC2)CC1	0	0	0	0	0	0
CCc1nc2c(OCc3ccccc3C(=O)OC)cccn2c1N(C)C(=O)c1cccc(OC)c1	0	0	0	0	0	0
Cc1ccc(NC(=O)Nc2nnc([C@@H]3C[C@H](O)[C@@H](CO)O3)s2)cc1	0	0	0	0	0	0
CC1=[N+](C)c2c(ccc3cccnc23)C1(C)C	0	16	0	0	0	34
O=C1c2ccccc2[C@@H]2C[C@@H](O)[C@H](Nc3cccc4ccccc34)CCN12	0	0	0	25	0	0
Cc1nc(-c2ccccn2)sc1C(=O)O	0	0	0	0	0	0
N#Cc1ccc(-c2ccc(OCC(=O)Nc3cccnc3)cc2)cc1	0	18	0	0	0	0
CCOc1ccc(NS(=O)(=O)c2ccc(C(=O)NCc3ccncc3)cc2)cc1	0	0	0	0	0	0
CCOC(=O)C1CCCN(C(=O)C2CCN(C(=O)Nc3ccccc3)CC2)C1 (stereo unspecified)	0	0	0	0	0	0
O=C(CNC(=O)C1CCCCC1)Nc1ccccc1Cl	0	0	0	0	0	0
O=C(Nc1cccc2nsnc12)c1cc2c(cc1Cl)Sc1nccn1S2(=O)=O	0	0	0	0	0	0
Cc1ccccc1Cc1c(C)nc2nc(SCC(=O)NCCCN3CCCCC3)nn2c1C	0	0	0	51	0	0
CCc1cccc(OCC(=O)Nc2ccc(C)c(S(=O)(=O)N3CCCCCC3)c2)c1	0	0	0	46	0	0
Clc1cccc(CNc2ccn3nc(-c4ccco4)cc3n2)c1	0	0	0	0	0	26
CC1(C)CN(c2ccccc2)C(=O)[C@H]1CC(=O)Nc1ccccc1	0	0	0	0	0	0
CCC(=O)N1CCc2cc(S(=O)(=O)NCCC(=O)N3CCN(c4cccc(C)c4)C(C)C3)ccc21 (stereo unspecified)	0	16	0	0	0	0
SMILES	M1 ag	M1 ag parental	M1 PAM parental	CHRM1 antagonist	M1 PAM	CHO-K1 Ca antag
C=CCC1(CC=C)CCCN1C(=O)c1cc(COc2cncc(Cl)c2)on1	0	0	0	40	0	0
OCC1(Cc2cccc(C(F)(F)F)c2)CCN(Cc2cc3ccccc3o2)CC1	0	0	0	0	0	0
CCCCC(=O)NC(=S)NNC(=O)c1ccc(OC)cc1	0	31.3	0	0	0	0
COc1ccc(NC(=O)COc2ccccc2C(=O)NCC(c2ccccc2)N(C)C)cc1Cl (stereo unspecified)	0	0	0	73	0	0
CCOC(=O)c1cc(CC)sc1NC(=O)c1ccc(N2C(=O)CCC2=O)cc1	0	0	0	0	0	0
COc1cccc(NC(=O)CN(C)C(=O)c2cc(-c3ccccc3)nc3ccccc23)c1	0	0	0	0	0	0
COc1cc(/C=N/OCC(=O)Nc2cc(C)on2)ccc1OCc1ccccc1	0	20	0	0	0	0
COc1ccc(OC)c(S(=O)(=O)N2CCN(C(=O)c3cc(C4CC4)nn3-c3ccccc3)CC2)c1	0	0	0	0	0	0
CCCNC(=O)CN1C(=O)COc2ccc(S(=O)(=O)N3CC(C)CC(C)C3)cc21 (stereo unspecified)	0	0	0	0	0	0
CCCN(C(=O)c1cccc(S(=O)(=O)N2CCN(Cc3ccccc3)CC2)c1)C1CCS(=O)(=O)C1 (stereo unspecified)	0	0	0	0	0	0
COc1ccc(C(CCNCc2ccc(N(C)C)cc2)C(C)C)cc1 (stereo unspecified)	0	0	0	39.2	0	27.9
Cn1c(=O)c(C(=O)NNC(=O)c2ccccc2Br)c(O)c2ccccc21	0	0	0	0	0	0
O=[N+]([O-])c1cccc(NNS(=O)(=O)c2ccccc2F)c1	0	0	0	0	0	0
Cc1ccccc1S(=O)(=O)Cc1ccc(C(=O)NCCN(Cc2ccccc2)C(C)C)o1	0	0	0	0	0	0
COC(=O)[C@@]1(Cc2ccccc2)[C@H]2C(=O)N(C)C(=O)[C@H]2[C@H]2CN=C(SCC(=O)c3ccccc3)N21	0	0	0	101.6	0	0
CN(C)CCN(Cc1ccccc1)c1ccnc(N(C)C)c1C#N	0	0	0	0	0	0
COCC(C)NC(C(=O)Nc1ccc(Cl)c([N+](=O)[O-])c1)c1ccccc1 (stereo unspecified)	0	0	0	0	31	0
COc1ccc(Cc2nnc(NC(=O)c3ccccc3C)s2)cc1	0	0	0	0	0	0
CC(C)Oc1ccc(C(CCNCc2ccc(O)cc2)c2ccccc2)cc1 (stereo unspecified)	0	21	0	0	0	0
O=C(Nc1ccncc1)Nc1cccc(Cl)c1	0	0	0	0	0	0
CC1(C(=O)Nc2ccc3ccccc3c2)CCC(=O)N1CC(F)(F)F (stereo unspecified)	0	0	0	0	0	32
CCN1CCN(CCn2c(=S)[nH]c3ccccc3c2=O)CC1	0	0	0	86	0	0
Clc1ccc(-c2noc(CN3CCCC3)n2)cc1	0	0	0	0	0	0
CC1CCCN(CCCCOc2cccc(Br)c2)C1 (stereo unspecified)	0	0	0	33	0	0
